Screens from PubChem.
FLuc counter: counter-screen for miR-21 project: firefly luciferase inhibitors or activators; Potency, µM (doses to about 57.5 µM), inactives show at the top dose activity change, negative = inhibition, actives largely listed as inhibitors; purified FLuc, Km substrates, luminescence inhibition; hit rate 6.9% among 360,000; P08659;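 also: plate controls were vehicle for no effect and reference inhibitor for full effect; nearly all actives have a fitted effect of over 55% in size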
Target sequence (P08659 whole entry, looked up): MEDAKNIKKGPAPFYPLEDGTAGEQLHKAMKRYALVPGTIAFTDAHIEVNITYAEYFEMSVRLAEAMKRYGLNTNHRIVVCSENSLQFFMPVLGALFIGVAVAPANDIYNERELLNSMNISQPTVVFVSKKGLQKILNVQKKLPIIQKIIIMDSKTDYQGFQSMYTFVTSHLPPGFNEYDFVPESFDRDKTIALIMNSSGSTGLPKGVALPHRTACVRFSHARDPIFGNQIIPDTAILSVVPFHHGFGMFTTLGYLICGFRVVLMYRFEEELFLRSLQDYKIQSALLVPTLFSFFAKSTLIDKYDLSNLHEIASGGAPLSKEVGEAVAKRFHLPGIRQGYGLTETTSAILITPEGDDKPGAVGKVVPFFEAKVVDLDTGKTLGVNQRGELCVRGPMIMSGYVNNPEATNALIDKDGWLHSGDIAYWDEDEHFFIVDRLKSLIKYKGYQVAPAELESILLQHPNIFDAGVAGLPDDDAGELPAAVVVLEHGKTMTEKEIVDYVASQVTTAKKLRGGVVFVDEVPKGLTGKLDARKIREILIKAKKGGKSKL
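Purified P. pyralis luciferase (10nM final) with 10uM D-luciferin and 10uM ATP (Km levels) in 50mM Tris acetate pH 7.5, 10mM Mg acetate, 0.01% Tween-20, 0.05% BSA; qHTS 6-point titration, ~60 µM downward; luminescence read.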
Rab9 prom act: activators of Rab9 promoter | Huh7 Rab9 promoter-luciferase reporter, luminescence, 24 h | Potency, µM (highest dose often 9.22 µM), inactives show at the top dose activation, negative = inhibition, actives largely listed as activators | hit rate 2.8% among 320,000; also: % of control where 0% means no effect; nearly all actives have a fitted effect of over 60% in size
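Rab9 promoter-driven luciferase in stably transfected Huh7 cells; 1500 cells/well rested 2 h, exposed to compound in DMSO for 24 h at 37 °C, 5% CO2. Luminescence read 10 min after adding luciferase reagent at ambient temperature.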
ELG1 genotoxic: genotoxicity induction in ELG1-luciferase HEK293T cells. HEK293T ELG1-luciferase reporter, luminescence, 16 h. Potency, µM (titrated, usually from 46 µM), for the others: top-dose activity change, positive = activation, most hits filed as activators. hit rate 1.3% among 330,000. AID 504466; also: % of control where 0% means no effect; nearly all actives have a fitted effect of over 60% in size
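HEK293T cells expressing luciferase-tagged ELG1 were treated with compound or DMSO for 16 hr at 37°C. Luciferase activity was then read after 30 min with ONE-Glo at room temperature; rising signal flags genetic stress.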
SMN2 splice enh: enhancers of SMN2 splice variant expression | HEK293 SMN2-luciferase splicing reporter, luminescence, 30-36 h | Potency, µM (series often up to 46.1 µM), without a hit: at the top dose activity change, positive = activation, most hits filed as activators | hit rate 2.8% among 210,000; also: % of control where 0% means no effect; nearly all actives have a fitted effect of over 55% in size
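HEK293 cells carry an SMN2 minigene-luciferase reporter in which exon 7 inclusion puts luciferase in frame. Cells were seeded at 2000 cells/well, attached for 10-12 hours, then exposed to compounds for 30-36 hours at 37C before ONE-Glo luminescence.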
NPC1 prom act: activators of NPC1 promoter | Huh7 NPC1 promoter luciferase reporter, 24 h | Potency, µM (doses to about 9.22 µM), for the others: at the highest dose activation, most hits filed as activators | hit rate 2.4% among 320,000; also: % of control where 0% means no effect; nearly all actives have a fitted effect of over 60% in size
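Luminescence read-out of NPC1 promoter-driven luciferase in stably transfected Huh7 cells; compounds delivered in DMSO and left 24 h at 37C, 5% CO2, qHTS titration format.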
Active calls of the source: *; ? = inconclusive; . = no result given. In the library only some 7.4% were active in any assay of this set; here they are far more common. Calls follow the shape of the dose curve; as a rule, active = well fitted curve in the direction sought with a large enough effect; inconclusive = small, poorly fitted or top-dose-only effect, or another doubt; inactive = no such curve, though single readings can be large; an effect the other way counts as inactive or inconclusive. Potency is read from the fitted curve at half-maximal effect.

SMILES	FLuc counter	Rab9 prom act	ELG1 genotoxic	SMN2 splice enh	NPC1 prom act
CCCN(C(=O)CSc1n[nH]c(-c2ccc(OC)cc2)n1)c1c(N)n(Cc2ccccc2)c(=O)[nH]c1=O	10.7µM*	-4.5%	3.1%	.	-2.0%
O=C(O/N=C1/CCSc2ccccc21)c1ccc(F)cc1	0.338µM*	-0.7%	-0.1%	-20.9%	6.7%
O=C(c1cccs1)N1CCOCC1	0.7%	1.6%	2.6%	7.2%	-4.4%
COc1cccc(CC(=O)OCC(=O)NC(=O)c2ccc(OC(F)F)cc2)c1	3.0%	2.2%	22.5%	.	0.0%
CCOc1ccc(-c2cc(-c3nc(-c4cc(OC)c(OC)c(OC)c4)no3)[nH]n2)cc1	21.3µM*	.	.	.	.
COc1ccc(OCC(=O)N/N=C2\CCc3ccccc32)cc1	19µM*	6.7%	?	-4.7%	1.6%
CCCCN(C)c1ncnc2c1cnn2-c1cccc(Cl)c1	2.69µM*	.	.	.	.
O=C(COC(=O)c1ccc(F)c(S(=O)(=O)N2CCOCC2)c1)c1ccccc1	.	.	5.0%	.	.
CCN(C(=O)CN1C(=O)NC2(CCc3ccccc32)C1=O)C1CCCCC1 (stereo not given)	-0.6%	-3.6%	-0.4%	.	-3.0%
O=C(COc1ccc2ccccc2c1)NNC(=O)Cc1cccc2ccccc12	3.5%	-0.2%	0.7%	-16.3%	-5.0%
CCOC(=O)c1sc2nc(NC(=O)C(C)(C)C)sc2c1C	2.69µM*	1.26µM*	2.59µM*	?	0.891µM*
COc1ccc(CNC(=O)C(=O)NCC(c2ccco2)S(=O)(=O)c2ccc(Cl)cc2)cc1 (stereo not given)	-1.7%	.	.	.	.
CCCC(=O)Nc1cc2c3c(c1)C(C)C(=O)N3CCC2 (stereo not given)	1.0%	-1.1%	6.1%	.	-3.1%
O=C(CN1C(=O)NC2(CCCC2)C1=O)Nc1nc2ccccc2s1	?	2.0%	20.7%	.	11.4%
O=C1NC(c2ccc(Br)cc2)Nc2sc3c(c21)CCC3 (stereo not given)	?	?	12.3%	-15.1%	?
Nc1ccccc1C(=O)Nc1cccc(C(=O)O)c1	2.69µM*	2.24µM*	3.5%	16.6%	?
CN1C(=O)CSC1=Nc1cccc(Cl)c1	7.4%	-4.8%	2.5%	.	-5.2%
CC1Sc2ccc(C(=O)Nc3ccc(S(=O)(=O)N(C)C)cc3)cc2NC1=O (stereo not given)	-6.8%	-6.7%	-20.0%	.	-0.9%
Cc1ccc(Cc2cn3cc(-c4ccc(F)cc4)nc3s2)cc1	0.757µM*	.	.	?	.
Cc1ccccc1OCc1nc2ccccc2[nH]1	4.78µM*	1.78µM*	?	.	?
N/C(=N\OC(=O)c1ccc(Cl)cc1[N+](=O)[O-])c1cccnc1	23.9µM*	?	?	.	25.4%
CCCCNC(=O)COC(=O)c1c2c(nc3ccccc13)/C(=C/c1cccs1)CC2	7.57µM*	-30.4%	-12.4%	11.2µM*	-31.9%
O=C(c1ccco1)N1N=C(c2cccs2)CC1c1cc([N+](=O)[O-])ccc1O (stereo not given)	16.9µM*	-0.1%	10.4%	.	11.2%
C=CCNC(=S)N/N=C/c1ccc(-c2ccc(OC)cc2)o1	19µM*	-3.8%	-16.5%	-14.0%	13.0%
CCC1(C)Nc2ccccc2C(=O)N1O (stereo not given)	-2.1%	-2.3%	-1.6%	16.2%	-7.9%
SMILES	FLuc counter	Rab9 prom act	ELG1 genotoxic	SMN2 splice enh	NPC1 prom act
COc1ccc(OCCSc2nc(N)cc(N)n2)cc1	21.3µM*	3.98µM*	0.731µM*	-6.5%	3.98µM*
COc1ccc(NC(=O)Nc2ccccc2C(N)=O)cc1	5.36µM*	0.9%	7.1%	10.3%	-6.5%
COc1ccc(C(=O)N/N=C/C(Br)=C/c2ccccc2)cc1	3.01µM*	19.4%	-2.2%	11.3%	8.8%
CCOc1ccc(NC(=O)/C(C#N)=C/c2cn(CC(=O)O)c3ccccc23)cc1	19µM*	-2.3%	0.6%	.	0.0%
O=C(NC1CC1)c1cccc(NC(=O)c2cnn(-c3ccccc3)n2)c1	.	.	-4.0%	.	.
C[C@H](CO)N1C[C@H](C)[C@H](CN(C)S(C)(=O)=O)Oc2c(cccc2N(C)C)C1=O	.	.	1.4%	.	.
COC(=O)c1sccc1-c1ccc(C(=O)Nc2cccc(Cl)c2)o1	9.53µM*	3.55µM*	14.3%	?	?
Cc1nn(CCCC(=O)N2CCN(c3ccc(F)cc3)CC2)c(C)c1[N+](=O)[O-]	-1.2%	0.4%	-7.9%	-13.2%	-25.8%
Cc1ccc(-c2csc(NC(=O)c3ccc(Br)cc3)c2C(=O)O)cc1	12µM*	3.55µM*	1.9%	.	2.51µM*
COc1ccc(C(=O)O/N=C(\N)c2ccccc2)cc1	0.213µM*	1.41µM*	1.83µM*	.	0.501µM*
C(=N\Nc1nc(-c2ccccc2)cs1)/c1cccnc1	21.3µM*	2.24µM*	5.17µM*	22.4µM*	3.16µM*
Cc1oc2c(C)c3oc(=O)c(CCC(=O)NCCCn4ccnc4)c(C)c3cc2c1C	-2.8%	-7.3%	2.8%	.	-5.5%
O=C(c1ccc(Cl)cc1)c1coc2ccc(O)cc12	3.79µM*	?	12.6%	-13.7%	?
Cc1ccnc(N2C(=O)c3ccccc3C2Nc2cccc(C)c2C)c1 (stereo not given)	3.4%	-3.6%	0.7%	8.8%	-3.5%
COCCN(C(=O)COC(=O)c1ccc(Cl)nc1)c1c(N)n(Cc2ccccc2)c(=O)[nH]c1=O	-1.8%	-2.4%	0.7%	.	-3.7%
Cc1ccc(NC(=O)C(=O)Nc2ccccn2)cc1	0.536µM*	0.316µM*	?	1.58µM*	?
CCOc1ccc(-c2n[nH]c(=S)o2)cc1	10.7µM*	19.5%	15.9%	17.3%	-4.3%
Cc1ccc2nc(-c3ccc(NC(=O)COC(=O)c4ccc(Br)o4)cc3)sc2c1	3.38µM*	0.398µM*	1.16µM*	0.501µM*	0.794µM*
COc1ccc(C(=O)Nc2cccc(N(C)S(C)(=O)=O)c2)cc1OC	16.9µM*	?	16.4µM*	12.6µM*	?
O=C(Cn1c(=O)nc(-c2ccccc2F)c2cc(Cl)ccc21)N1CCN(c2ccccc2F)CC1	-10.8%	.	.	.	.
Cc1occc1C(=O)Nc1cccc(C(F)(F)F)c1	-15.4%	-9.5%	1.9%	-35.8%	-9.3%
COC(=O)c1ccc2c(c1)N(C)S(=O)(=O)c1cnc(SCC(=O)C(C)(C)C)nc1-2	-2.6%	-4.5%	2.5%	.	1.7%
O=C(CSc1ccc2nnc(CCNC(=O)c3ccccc3)n2n1)NCc1ccc(F)cc1	-1.9%	.	-1.9%	.	-1.6%
CC(C)Oc1ccc(C(=O)NC2=NCCS2)cc1	6.01µM*	0.447µM*	?	2.51µM*	0.708µM*
CCc1nnc(SCc2cccc(F)c2)c2cc3sc(C)cc3n12	-9.7%	.	.	.	.
Nc1nc(SCC(=O)c2c(N)n(C3CC3)c(=O)[nH]c2=O)n[nH]1	-1.3%	-2.3%	-0.5%	.	-1.0%
